Screens from PubChem BioAssay.
Rpn11 block = Rpn11 (PSMD14) deubiquitinase inhibitors, primary screen, biochemical, fluorescence polarization, uHTS | human 26S proteasome, Ub4-pepOG fluorescence polarization; 20S core pre-blocked with epoxomicin | inhibition, % at 20 µM | 360,000 tested, 0.59% active | AID 588493, 2011;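 active = inhibition at 20 µM, scaled to each plate's controls, above about 33%, limit read from the data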
CTSL1 counter = Fasciola hepatica cathepsin L1 inhibitors, primary screen, counter-screen for PFM18AAP inhibitor project, biochemical, QFRET, fluorogenic peptide substrate; recombinant F. hepatica cathepsin L1, Z-Leu-Arg-MCA fluorescence; inhibition, % at 5.96 µM; 300,000 tested, 0.49% active;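 active = inhibition above the mean of all tested compounds plus 3 SD, set per screening campaign, cut at about 17% in these data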;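 also: 0% = plate median of test compound wells and 100% = 1 µM Z-Phe-Ala-diazomethylketone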
HNF4A DNA FP = change in binding of human HNF4A to DNA, primary screen, biochemical, fluorescence polarization, FITC-DNA. 360,000 tested, 0.3% active. activity change, % at 10 µM. 1 h; in the data active = activity change above about 30%, passing the limit was not always enough
Target sequence (P41235 whole entry, looked up): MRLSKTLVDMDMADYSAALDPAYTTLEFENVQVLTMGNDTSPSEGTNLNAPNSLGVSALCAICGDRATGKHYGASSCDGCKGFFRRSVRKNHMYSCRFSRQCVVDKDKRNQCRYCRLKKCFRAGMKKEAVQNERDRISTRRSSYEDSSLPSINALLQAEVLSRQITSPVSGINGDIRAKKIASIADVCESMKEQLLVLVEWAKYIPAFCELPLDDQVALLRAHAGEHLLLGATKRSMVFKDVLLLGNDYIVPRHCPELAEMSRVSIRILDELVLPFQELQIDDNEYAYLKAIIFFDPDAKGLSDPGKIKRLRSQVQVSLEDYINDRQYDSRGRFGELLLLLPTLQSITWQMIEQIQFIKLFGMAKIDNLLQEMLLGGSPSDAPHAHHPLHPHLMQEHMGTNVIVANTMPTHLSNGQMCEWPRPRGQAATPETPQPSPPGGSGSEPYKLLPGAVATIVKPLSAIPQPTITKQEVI
TPT1 inhibitor = Candida albicans TPT1 enzyme inhibitors, primary screen, biochemical, fluorescence polarization. tRNA 2'-phosphotransferase TPT1 (Candida albicans SC5314). recombinant caTPT1, FP RNA substrate dephosphorylation. inhibition, % at 5 µM. 300,000 tested, 0.81% active. AID 1962, 2009;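 active = inhibition above the mean of all tested compounds plus 3 SD, set per screening campaign, cut at about 24% in these data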;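 also: plate controls were DMSO alone for no effect and ferristatin control at 100 nM for full effect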
PHOSPHO1 inh = PubChem AID 1565. Phosphoethanolamine/phosphocholine phosphatase (Homo sapiens), Q8TCT1. recombinant PHOSPHO1, absorbance phosphatase assay. inhibition, % at 13.3 µM. 290,000 tested, 1.1% active; in the data active = inhibition above about 60%
NRP1-CendR mod = modulators of CendR peptide binding to NRP-1, primary screen, biochemical, fluorescence polarization, uHTS. AID 602438, 2012. inhibition, % at 25 µM. 360,000 tested, 0.85% active. Neuropilin-1 (Homo sapiens), O14786. FAM-RPARPAR peptide binding to NRP-1;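 active = inhibition or corrected inhibition above about 18%, plus a signal ratio from 0.5 to 1.5, limit read from the data, passing the limit was not always enough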
Active calls of the source: *; . = no result shown. The list is not random: actives were taken first. Their share in the collection is about 3.3%.

SMILES	Rpn11 block	CTSL1 counter	HNF4A DNA FP	TPT1 inhibitor	PHOSPHO1 inh	NRP1-CendR mod
O=C(Cn1nc(C(F)F)cc1C(F)F)NNC(=S)Nc1ccc([N+](=O)[O-])cc1	-2	0	-3	-3	36	1
O=C(NC1CCCCC1)C1CC(=O)N(c2ccccc2)C1 (centres undefined)	0	0	-1	0	10	1
Cc1sc2c(c1C)c(=O)nc1n2Cc2ccccc2-1	.	.	.	.	-16	.
O=C(N/N=C/c1ccc([N+](=O)[O-])cc1)c1cccnc1	2	-2	-1	-1	.	-16
Cc1ccc2nc(SCC(=O)Nc3ccccc3N3CCOCC3)c(C#N)cc2c1	6	2	-1	-2	-4	-9
CCCCN(C)C(=O)C1CCC(CNS(=O)(=O)c2ccc3c(c2)CC(C)N3C(=O)C2CC2)CC1 (centres undefined)	-6	3	0	-1	48	6
CCc1ccccc1NC(=S)N1CCN(c2ccccc2F)CC1	3	19*	1	-9	24	11
CC(Sc1nc2ccccc2o1)C(=O)O (centres undefined)	-2	-3	2	2	76*	-6
CC(NC(=O)CN1C(=O)NC(C)(c2cccc3ccccc23)C1=O)c1ccccc1 (centres undefined)	2	-2	-3	-3	28	-5
OCC[C@@H]1C[C@@H](O)[C@H](O)[C@@]2(CCCc3ccccc3O2)O1	1	1	4	1	15	25*
CCOc1ccc(C(=O)NC(C(=O)NCc2ccccc2OC)C(C)C)cc1 (centres undefined)	0	6	3	1	6	3
COc1ccc(-n2cnc3cc(NS(=O)(=O)c4ccccc4)ccc32)cc1	4	-1	1	-2	-13	10
Cc1cc(OCc2cc(C(=O)NC(C)c3cnn(C)c3)no2)cc(C)c1Cl (centres undefined)	3	.	3	.	.	-6
CCN1CCc2c(sc(NC(=O)c3ccc(S(=O)(=O)N4CCOCC4)cc3)c2C(N)=O)C1	17	-3	6	9	-4	-10
COc1ccc(N2CCN(Cc3oc(CO)cc(=O)c3O)CC2)cc1	2	2	2	-28	17	1
CC(=O)OCCNc1cc(SCc2ccco2)c2nonc2c1[N+](=O)[O-]	-9	-3	-6	4	3	27*
O=C1c2ccccc2C(=O)C12OC2c1ccc(Cl)cc1 (centres undefined)	.	17*	.	2	-12	.
CCC1(C)Cc2c(C#N)c(N)sc(=S)c2CO1 (centres undefined)	0	3	-2	-12	90*	-21
COc1ccc(N2CCN(C(=O)c3cn(C4CCCC4)c(=O)c4c3c3ccccc3n4C)CC2)cc1	6	1	-1	3	12	39*
COc1ccc(CC(=O)OCC(=O)c2ccc(OC)c(OC)c2)cc1	-7	.	0	.	.	17*
CN1CCN(C2=C(Cl)C(=O)N(c3cccc(Cl)c3)C2=O)CC1	-7	23*	-1	-8	7	-9
COc1ccc(/C=C2\SC(=O)N(CCNC(=O)Cn3[nH]c(=O)c4ccccc4c3=O)C2=O)cc1	0	.	1	.	.	29*
CC(C)N(CCCNC(=O)Cn1ncc2c([nH]c3ccccc32)c1=O)Cc1ccccc1	5	2	3	-1	58	26*
COc1cc(C)c(/C=C(\C#N)C(=O)Nc2ccc(C)cc2)cc1C(C)C	-2	-9	0	-3	12	-7
O=C1C(Cl)=C(NCCN2CCCCC2)C(=O)c2ccccc21	4	54*	2	-3	-16	17
SMILES	Rpn11 block	CTSL1 counter	HNF4A DNA FP	TPT1 inhibitor	PHOSPHO1 inh	NRP1-CendR mod
O=C(CC(c1ccco1)C1CCCCC1=O)c1ccccc1 (centres undefined)	4	52*	1	0	-7	10
CCOC(=O)c1ccc(NC(=O)CN2C(=O)CN(C(C)=O)C2=S)cc1	-4	3	-6	3	19	-14
CC1N(C)c2cc(NC(=O)c3ccco3)c(P(=O)(Nc3ccc([N+](=O)[O-])cc3)N3CCOCC3)cc2C1(C)C (centres undefined)	12	5	0	3	4	-9
O=C(NCc1ccccc1)C1CCN(S(=O)(=O)c2ccc(N3CCCC3=O)cc2)CC1	-4	17*	-2	-1	37	4
O=C(CSc1ccc(-c2ccccn2)nn1)Nc1cccc(F)c1	7	1	1	-3	61*	-11
CC(Sc1nnnn1C1CC1)C(=O)N1c2ccccc2NC(=O)C1(C)C (centres undefined)	-1	.	-4	.	.	26*
Cc1nc2ccccc2c(=O)n1/N=C/c1ccncc1	-23	18*	-2	-2	-1	-7
COc1ccc(CN2CCS(=O)(=O)CC2)cc1OC	4	-3	2	0	6	-4
CCCCc1ccc(NC(=O)Nc2cc(C)nn2C)cc1	9	-1	-1	-1	.	7
O=C(CSc1nnnn1-c1ccccc1)Nc1ccc(N2CCOCC2)cc1	1	0	3	-2	-57	8
Cc1cc(C)nc(NS(=O)(=O)c2ccc(NC(=O)c3nn(-c4ccccc4)ccc3=O)cc2)n1	7	-2	0	-1	41	7
O=C(C1=NOC2(C1)C(=O)Nc1ccccc12)N1CCOCC1 (centres undefined)	.	.	-5	.	.	-5
COc1ccc(/C=C/c2nc3ccccc3c(=O)n2-c2cccc(C(=O)O)c2)cc1	7	19*	0	-6	24	0
Cc1[nH]c2ccccc2c1/C=N/NC(=O)c1cc(C(C)C)[nH]n1	-2	1	0	-8	51	-3
Cc1cc(C)c(S(=O)(=O)/N=C2\C=C(NS(=O)(=O)c3ccccc3)C(=O)c3ccccc32)c(C)c1	10	-1	-3	2	-91	28*
C=CCn1c(COc2cccc(C)c2)nnc1SCC(=O)NC(=O)NCc1ccco1	-16	3	-4	7	3	-22
Cc1cc(C)cc(Oc2coc3cc(O)ccc3c2=O)c1	-2	17*	-2	-1	8	0
COc1ccc(CN2CC(C(=O)NCCCN3CCOCC3)CC2=O)cc1 (centres undefined)	-1	21*	0	1	55	16
Fc1ccccc1-c1nc(-c2ccncc2)no1	2	-1	2	-1	29	10
COCCN=C1Sc2nc3ccc(C)cc3cc2CN1Cc1ccco1	5	3	2	-7	97*	-10
O=C(COc1ccccc1F)Nc1cc(S(=O)(=O)N2CCOCC2)ccc1N1CCOCC1	0	-1	1	-2	27	1
